Source: PubChem (National Center for Advancing Translational Sciences (NCATS))
Compounds with a hit are over-represented: about 13% of the library has one in this group of screens.
miR-21 reporter: qHTS Assay for Modulators of miRNAs and/orActivators of miR-21; 340,000 tested, under 10 active; HeLa miR-21 FLuc reporter, luciferase, 48 h; Potency, µM (top dose mostly 38.3 µM), for inactives: at the top dose activity change, positive = activation, most hits filed as activators; AID 2288, 2010;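 further: % of control where 0% means no effect; miR-21 action dims this reporter so a rising signal means less miR-21 action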
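HeLa miR-21-FLuc reporter line, endogenous miR-21; 2000 cells/well in DMEM/10% FBS; compound titration up to ~40uM final, 48 h, 37 degree Celsius; luciferase detection reagent, 15 min lysis, CCD luminescence.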
ALDH1A1 inh: qHTS Assay for Inhibitors of Aldehyde Dehydrogenase 1 (ALDH1A1); Purified ALDH1A1, NADH fluorescence, propionaldehyde substrate; AID 1030, 2008; 220,000 tested, 7.3% active; Potency, µM (top dose mostly 75.3 µM), for the others: at the top dose activity, negative = inhibition, usual class: inhibitors; active means well fitted inhibition curve with a large enough effect, not every such curve was filed as active; inconclusive means small, poorly fitted or top-dose-only effect, or another doubt; inactive means no such curve, though single readings can be large or run the other way;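 further: potency means the concentration at half of the fitted maximal effect; plate controls were no enzyme wells and a reference inhibitor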
Lamin A splicing: qHTS Assay for Modulators of Lamin A Splicing | HeLa LMNA splicing GFP/RFP minigene ratio, 48 h | Potency, µM (series often up to 46.1 µM), without a hit: at the highest dose ratio change, negative = inhibition, usual class: inhibitors | 200,000 tested, 0.01% active; active means well fitted inhibition curve with a large enough effect in the signal ratio, with a control signal flat, not every such curve was filed as active; inconclusive means small, poorly fitted or top-dose-only effect, or effect the other way, or a change in a side signal; the % refers to the signal ratio; further: potency means the concentration at half of the fitted maximal effect; on the % scale 0 is the no-effect control and ±100 the full control effect
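Read-out is the ratio of GFP to DsRed2 object intensity, acquired by 488 nm laser-scanning cytometry on HeLa lamin A-EGFP minigene reporter cells. Compound incubation 48 hrs at 37 °C in Opti-MEM with 2% FBS; DMSO 0.5% final.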
KDM4E inh: qHTS Assay for Inhibitors of Human Jumonji Domain Containing 2E (JMJD2E). 230,000 tested, 1.6% active. Potency, µM (series often up to 57.1 µM), for inactives: top-dose activity change, negative = inhibition, usual class: inhibitors. Lysine-specific demethylase 4E (Homo sapiens), B2RXH2. JMJD2E catalytic domain, FDH-coupled NADH fluorescence (FDH is formaldehyde dehydrogenase). AID 2147, 2009; active means well fitted inhibition curve with a large enough effect, not every such curve was filed as active; inconclusive means small, poorly fitted or top-dose-only effect, or another doubt; inactive means no such curve, though single readings can be large or run the other way;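 further: potency means the concentration at half of the fitted maximal effect; 0% = wells with enzyme and -100% = buffer wells without enzyme; nearly all actives have a fitted effect of over 50% in size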
Target sequence (B2RXH2 1-337 limits assumed): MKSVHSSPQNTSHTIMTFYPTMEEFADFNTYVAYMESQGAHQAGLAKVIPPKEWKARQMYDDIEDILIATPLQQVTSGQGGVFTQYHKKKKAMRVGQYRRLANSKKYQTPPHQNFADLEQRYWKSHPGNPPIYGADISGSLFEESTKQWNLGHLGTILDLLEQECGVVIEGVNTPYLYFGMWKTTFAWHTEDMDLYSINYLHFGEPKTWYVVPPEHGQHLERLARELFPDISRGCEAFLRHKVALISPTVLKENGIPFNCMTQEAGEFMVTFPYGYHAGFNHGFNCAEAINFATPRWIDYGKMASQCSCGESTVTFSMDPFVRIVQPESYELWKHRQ
Sfp inh: qHTS Assay for Inhibitors of Bacillus subtilis Sfp phosphopantetheinyl transferase (PPTase) | 4'-phosphopantetheinyl transferase ffp (Bacillus subtilis), Q9F4F7 | Biochemical Sfp PPTase activity, qHTS | Potency, µM, for the others: largest response in the series, negative = inhibition, usual class: inhibitors | 310,000 tested, 3.5% active;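 further: the enzyme is Sfp with the accession as filed and its product quenches rhodamine fluorescence; potency means the concentration at half of the fitted maximal effect; 0% = enzyme reaction without inhibitor and -100% = no enzyme wells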
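Fluorescence-quenching assay: 15 nM Sfp-PPTase preincubated 15 min at room temperature with compound, then 5 uM rhodamine-CoA and 12.5 uM BHQ-2-labelled YbbR peptide added. Fluorescence (ex 525/em 598 nm) read at start and after 30 min; difference gives rate.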
G9a inh: qHTS Assay for Inhibitors of Histone Lysine Methyltransferase G9a. Histone-lysine N-methyltransferase EHMT2 (Homo sapiens), Q96KQ7. 350,000 tested, 8.8% active. G9a H3K9 monomethylation, AlphaScreen, 2 h. Potency, µM (top dose mostly 102 µM), for inactives: top-dose activity, negative = inhibition, hits mostly inhibitors. AID 504332, 2011; further: potency means the concentration at half of the fitted maximal effect; on the % scale 0 is the no-effect control and ±100 the full control effect; nearly all actives have a fitted effect of over 75% in size
Target sequence (Q96KQ7 913-1193 limits assumed): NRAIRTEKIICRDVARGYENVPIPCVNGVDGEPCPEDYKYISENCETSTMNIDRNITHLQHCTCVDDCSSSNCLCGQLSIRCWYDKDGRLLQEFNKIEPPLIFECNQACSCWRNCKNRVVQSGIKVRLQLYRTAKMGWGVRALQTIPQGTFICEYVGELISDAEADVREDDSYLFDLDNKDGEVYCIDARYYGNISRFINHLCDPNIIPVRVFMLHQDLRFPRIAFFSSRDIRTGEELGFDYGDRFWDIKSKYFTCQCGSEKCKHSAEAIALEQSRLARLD
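Enzyme 20 nM + cpd, 15 min RT; add b-H3K9 pep 500 nM / SAM 20 uM; 2 h RT; anti-H3K9me1 Ab 0.5 ug/mL + SA donor / anti-rabbit acceptor beads 20 ug/mL each, 10 min; AlphaScreen read.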
Active calls of the source: *; ? = inconclusive; . = not tested or not shown; [ ] = another dose, or the depositor's remark. Unless noted, the call rests on the fitted dose curve; in most records, active means well fitted curve in the direction sought with a large enough effect; inconclusive means small, poorly fitted or top-dose-only effect, or another doubt; inactive means no such curve, though single readings can be large; an effect the other way counts as inactive or inconclusive.

SMILES	miR-21 reporter	ALDH1A1 inh	Lamin A splicing	KDM4E inh	Sfp inh	G9a inh
O=C(c1ccco1)N1CCN(c2ncnc3scc(-c4ccccc4)c23)CC1	2.8%	11.2µM*	5.7%	4.6%	-8.5%	14.6%[59 µM]
COc1ccc(/C=N\NC(=O)c2ccc([N+](=O)[O-])cc2)cc1COc1c(F)c(F)cc(F)c1F	-3.4%	.	.	.	-21.2%	63.1µM*
CCCn1c(SCc2nc3sc(C)c(C)c3c(=O)[nH]2)nc2ccccc2c1=O	-7.1%	-4.7%	0.4%	-5.7%	-0.9%	50.1µM*
CS(=O)(=O)N(CCC#N)Cc1ccc(/C=C2\C(=O)Nc3ccccc32)o1	22.6%	0.1%	18.5%[46 µM]	-6.1%	-0.1%	44.7µM*
CC(=O)N1CCC(=NNS(=O)(=O)c2ccc(C)c([N+](=O)[O-])c2)CC1	-5.4%	10µM*	1.9%	1.3%	1.0%	11.2µM*
CN1c2ccccc2Sc2cc(N)ccc21	-12.1%	.	.	.	-13.3%	1.12µM*
O=C(CN1C(=O)NC2(CCCc3ccccc32)C1=O)N1CCCCC1 (configuration not stated)	.	.	.	.	.	50.1µM*
C=CCn1c(-c2ccc(F)cc2)n[nH]c1=S	-1.0%	2.3%	-4.4%[46 µM]	-3.9%	-20.0%	20µM*
COc1ccccc1N1CCN(CCCNc2c(C)c(=O)n(C)c(=O)n2C)CC1	.	3.9%	?	5.3%	-5.0%	45.9%[12.7 µM]
CCS(=O)(=O)c1ccc(N=Nc2ccc(O)c3ncccc23)c(OC)c1	?	0.6%	.	14.1µM*	-6.5%	7.08µM*
Cc1c(NC(=O)c2nc3ccccc3n(C)c2=O)cccc1[N+](=O)[O-]	-10.0%	.	.	.	.	27.7%[59 µM]
S=c1[nH]nc(-c2ccco2)n1-c1ccccc1Cl	-28.5%	?	?	?	-7.3%	?
NS(=O)(=O)c1ccc(Nc2nc3ccccc3nc2NS(=O)(=O)c2cccc([N+](=O)[O-])c2)cc1	2.8%	7.3%	.	1.1%	23.8%	31.6µM*
COc1ccc(C(=O)/C=C/c2ccc(OC)c(CN3CCOCC3)c2)cc1	28.3%	?	?	?	-10.2%	?
CCN(CC)CCNC(=O)c1c(O)c2cccc3c2n(c1=O)CCC3	-30.5%	?	-3.5%	?	-8.2%	56.2µM*
O=C(O)[C@H](Cc1c[nH]c2ccccc12)N1C(=O)C2=CCCC=C2C1=O	.	.	.	.	-0.5%	.
COc1cc(C(CC(=O)NCc2ccccc2)N2Cc3ccccc3C2=O)cc(OC)c1OC (configuration not stated)	3.9%	.	.	.	.	?
CCc1ccc2[nH]c(=O)c(C(c3nnnn3CCOC)N3CCN(c4ccccc4)CC3)cc2c1 (configuration not stated)	1.2%	11.2µM*	-8.3%	?	31.6µM*	28.2µM*
Cc1ccc(C(=O)CSc2nnnn2-c2ccccc2)o1	-42.2%	3.55µM*	13.3%[46 µM]	2.8%	-2.2%	?
CN1c2ccccc2-c2nc3ccccc3n2C1c1ccccn1 (configuration not stated)	-9.1%	10.7%	-7.1%	1.7%	?	50.1µM*
C/C(CC(=O)NCc1ccc(F)cc1)=N\NC(N)=S	-1.1%	?	.	2.8%	56.2µM*	?
CCN1/C(=C2\C(=O)N(C)C(=S)N2C)C=Cc2ccccc21	-1.7%	-1.5%	-6.3%	?	-5.5%	10µM*
COc1cccc(OCCCCN2CC(C)OC(C)C2)c1 (configuration not stated)	-4.6%	-1.1%	4.8%	?	-28.1%	10µM*
Cc1nc(SCC(=O)Nc2nc3ccccc3s2)n[nH]1	-25.4%	.	.	.	3.7%	79.4µM*
Cn1ccc2cc(S(=O)(=O)N3CCCC(C(=O)NCc4ccccc4)C3)ccc21 (configuration not stated)	-4.6%	.	-23.9%[46 µM]	.	.	9.3%[59 µM]
CC(NC(=O)NNC(N)=S)(C(F)(F)F)C(F)(F)F	5.7%	.	.	1.6%	44.7µM*	6.6%
COc1ccccc1-n1c(-c2ccc(Cl)cc2)c[nH]c1=S	9.4%	?	7.2%[46 µM]	-20.4%	-13.1%	?
Cc1onc(-c2c(Cl)cccc2Cl)c1NC(=O)N1CCSCC1	-11.7%	.	.	0.0%	18.1%	41.8%[59 µM]
